# From the supplement of paper PMC8975748
# Where a name gives a salt, the structure may show the parent alone.
# System: Saccharomyces cerevisiae BY4741 SeMeCo community
# Experiment: z-score of subpopulation abundance vs DMSO median, subpopulation auxotrophic for L; higher = larger share of this subpopulation than in DMSO controls
# Settings: 10 µM; 24 h; SM minimal medium; subpopulation (auxotrophy): L
# Protocol: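 Fluorescent four-plasmid SeMeCo (self-establishing metabolically cooperating S. cerevisiae BY4741 community; plasmids pH-mRuby2, pL-mWasabi, pU-eCFP, pM-TagRFP657) was grown 24 h in minimal SM medium with each Selleck FDA-approved drug at 10 µM in 384-well plates. Cells were fixed and imaged by high-content confocal microscopy. For each auxotrophic subpopulation (and the prototroph), a z-score gives the deviation from the DMSO vehicle-control population median.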
row,Compound,z-score of subpopulation abundance
1,CN1C(C(=O)Nc2ccccn2)=C(O)c2ccccc2S1(=O)=O [Piroxicam],-0.78
2,CN(Cc1cnc2nc(N)nc(N)c2n1)c1ccc(C(=O)N[C@@H](CCC(=O)O)C(=O)O)cc1 [Methotrexate disodium],-0.58
3,O=C(c1ccc(OCCN2CCCCC2)cc1)c1c(-c2ccc(O)cc2)sc2cc(O)ccc12 [Raloxifene],1.05
4,NC[C@H]1O[C@H](O[C@H]2[C@H](O)[C@@H](O[C@H]3O[C@H](CO)[C@@H](O)[C@H](N)[C@H]3O)[C@H](N)C[C@@H]2N)[C@H](N)C[C@@H]1O [Tobramycin],-0.45
5,COc1ccnc(C[S+]([O-])c2nc3cc(OC(F)F)ccc3[nH]2)c1OC (stereo not given) [Pantoprazole],0.22
6,CN1[C@@H]2CC[C@H]1C[C@@H](OC(=O)c1c[nH]c3ccccc13)C2 [Tropisetron],1.61
7,CCC[S+]([O-])c1ccc2[nH]c(NC(=O)OC)nc2c1 (stereo not given) [Albendazole Oxide],-0.98
8,C=CC1=C(C(=O)O)N2C(=O)[C@@H](NC(=O)/C(=N\OCC(=O)O)c3csc(N)n3)[C@H]2SC1 [Cefixime],-0.33
9,CCC(C)n1ncn(-c2ccc(N3CCN(c4ccc(OCC5COC(Cn6cncn6)(c6ccc(Cl)cc6Cl)O5)cc4)CC3)cc2)c1=O (stereo not given) [Itraconazole],0.48
10,CC(=O)[C@@]1(O)CC[C@H]2[C@@H]3C[C@H](C)C4=CC(=O)CC[C@]4(C)[C@H]3CC[C@@]21C [Medroxyprogesterone],0.51
11,CNCCC(Oc1ccc(C(F)(F)F)cc1)c1ccccc1 (stereo not given) [Fluoxetine HCl],-0.14
12,CNCC[C@H](Oc1cccc2ccccc12)c1cccs1 [Duloxetine],-1.31
13,CS(=O)(=O)c1ccc(C2=C(c3ccccc3)C(=O)OC2)cc1 [Rofecoxib],1.07
14,CC(=O)N[C@H]1[C@H]([C@H](O)[C@H](O)CO)OC(C(=O)O)=C[C@@H]1NC(=N)N [Zanamivir],1.27
15,NC(=O)c1cn(Cc2c(F)cccc2F)nn1 [Rufinamide],1.41
16,COCCCN1CCC(NC(=O)c2cc(Cl)c(N)c3c2OCC3)CC1 [Prucalopride],-0.58
17,"OCc1ccc(Cl)cc1Cl [2,4-dichlorobenzyl alcohol]",0.8
18,CN1CCCN=C1/C=C/c1cccs1 [Pyrantel Pamoate],-0.64
19,CCc1nc(N)nc(N)c1-c1ccc(Cl)cc1 [Pyrimethamine],-0.63
20,CN1CC2c3ccccc3Oc3ccc(Cl)cc3C2C1 (stereo not given) [Asenapine maleate],1.05

row,Compound,z-score of subpopulation abundance
1,CO/N=C(\C(=O)N[C@@H]1C(=O)N2C(C(=O)O)=CCS[C@H]12)c1csc(N)n1 [Ceftizoxime sodium],-1.5
2,COc1c(N2CCNC(C)C2)c(F)cc2c(=O)c(C(=O)O)cn(C3CC3)c12 (stereo not given) [Gatifloxacin],-0.51
3,CN[C@@H]1[C@H](O)[C@H](NC)[C@H]2O[C@@]3(O)C(=O)C[C@@H](C)O[C@H]3O[C@@H]2[C@H]1O [Spectinomycin 2HCl],-1.34
4,CCCCCCCCCC(=O)NC1C(Oc2c3cc4cc2Oc2ccc(cc2Cl)C(OC2OC(CO)C(O)C(O)C2NC(C)=O)C2NC(=O)C(NC(=O)C4NC(=O)C4NC(=O)C(Cc5ccc(c(Cl)c5)O3)NC(=O)C(N)c3ccc(O)c(c3)Oc3cc(O)cc4c3)c3ccc(O)c(c3)-c3c(OC4OC(CO)C(O)C(O)C4O)cc(O)cc3C(C(=O)O)NC2=O)OC(CO)C(O)C1O (stereo not given) [Teicoplanin],-0.21
5,O=C(NCCO[N+](=O)[O-])c1cccnc1 [Nicorandil],0.07
6,CN(C)CCCN1c2ccccc2CCc2ccc(Cl)cc21 [Clomipramine HCl],-0.45
7,C[C@]1(Cn2ccnn2)[C@H](C(=O)O)N2C(=O)C[C@H]2S1(=O)=O [Tazobactam],-0.56
8,COc1cc2c(cc1OC)-c1cc3ccc(OC)c(OC)c3c[n+]1CC2 [Palmatine],2.2
9,CN(C)[C@@H](CCOc1cccc2ccccc12)c1ccccc1 [Dapoxetine HCl],0.84
10,CN(C)CCCN1c2ccccc2Sc2ccccc21 [Promazine hydrochloride],-0.38
11,COc1nc2ccc(Br)cc2cc1[C@@H](c1ccccc1)[C@@](O)(CCN(C)C)c1cccc2ccccc12 [Bedaquiline fumarate],-0.13
12,Clc1ccc(C(Cn2ccnc2)OCc2c(Cl)cccc2Cl)c(Cl)c1 (stereo not given) [Isoconazole nitrate],-3.43
13,COC(=O)C1=C(C)NC(C)=C(C(=O)OC)C1c1ccccc1[N+](=O)[O-] [Nifedipine],0.52
14,CCOC(=O)C1=C[C@]2(CC)CCCN3CCc4c(n1c1ccccc41)[C@@H]32 [Vinpocetine],0.01
15,COCCOC(=O)C1=C(C)NC(C)=C(C(=O)OC(C)C)C1c1cccc([N+](=O)[O-])c1 (stereo not given) [Nimodipine],0.55
16,Cc1cccc(Nc2ccccc2C(=O)O)c1C [Mefenamic Acid],0.31
17,CC1=C(C(=O)O)N2C(=O)[C@@H](NC(=O)[C@H](N)c3ccc(O)cc3)[C@H]2SC1 [Cefadroxil hydrate],-0.28
18,C#C[C@]1(O)CC[C@H]2[C@@H]3CCc4cc(O)ccc4[C@H]3CC[C@@]21C [Ethinyl Estradiol],-0.55
19,"CCC(=O)Oc1ccc2c(c1)CCC1C2CCC2(C)C(OC(=O)CC)CCC12 (stereo not drawn) [Estradiol dipropionate(17-Beta-Estradiol-3,17-Dipropionate)]",-1.37
20,C/C=C\c1ccc(O)c(OC)c1 [Isoeugenol],0.4
